Values without a mark were called inactive. Calls of active or inactive are those of the source. Rule as the data show it: active = fold change permeability below about 0.7 or above about 1.3; inactive = in between.

Results on 39 compounds are retold here after PubChem BioAssay.

The assay can be described thus: modulators of brain endothelial barrier permeability, primary screen, cell-based, FITC-avidin fluorescence, HTS (AID 1963498). Also: test concentration not given here. The settings on record: actives lie on both sides.
With `CC(C)C[C@H](NC(=O)[C@H]1O[C@@H]1C(=O)O)C(=O)NCCCCN=C(N)N`, the fold change permeability is 1.3 (active).

With `O=C(Nc1ccncc1)c1cc([N+](=O)[O-])ccc1Cl`, the fold change permeability is 1.

For `O=C(O)CSCC(=O)NC1CCSC1=O` (centres undefined), the fold change permeability is 1.7 (active).

Take `N[C@@H](Cc1ccc(F)cc1)C(=O)O`: the fold change permeability was 0.8.

Turning to `Fc1ccc(NC(=S)NCCCn2ccnc2)c(F)c1`, the fold change permeability was 0.9.

With `C[C@]12CC[C@@H]3c4ccc(O)cc4CC[C@H]3[C@@H]1[C@@H](O)[C@@H](O)[C@@H]2O`, the fold change permeability is 0.8.

Turning to `OCc1ccc(-c2nn(Cc3ccccc3)c3ccccc23)o1`, the fold change permeability was 2 (active).

`Cc1ccccc1C(OCCN(C)C)c1ccccc1` (centres undefined): the fold change permeability was 1.

For the compound `CC(C)C(=O)Nc1n[nH]c2cc(-c3cccc(NS(=O)(=O)C4CC4)c3)ccc12`, the fold change permeability was 1.2.

With `O=C(OCCN1CCOCC1)C1(c2ccccc2)CCCCC1`, the fold change permeability was 1.

Regarding `CC(=O)O[C@]1(C(C)=O)CC[C@H]2[C@@H]3C=C(Cl)C4=CC(=O)[C@@H]5C[C@@H]5[C@]4(C)[C@H]3CC[C@@]21C`, the fold change permeability was 1.

As to `COc1cc2c(cc1OC)C1CC(=O)C(CC(C)C)CN1CC2` (centres undefined), the fold change permeability is 0.7 (active).

`NNCCc1ccccc1`: the fold change permeability was 1.1.

As to `CCOC(=O)COc1ccc2c(c1)C[C@@H](NC[C@H](O)c1cccc(Cl)c1)CC2`, the fold change permeability was 1.1.

As for `C[N+](C)(C)CCOP(=O)(O)OP(=O)([O-])OC[C@H]1O[C@@H](n2ccc(N)nc2=O)C(O)[C@H]1O` (some centres undefined), the fold change permeability was 1.1.

As to `Cc1nc(Nc2cnn(C3CCNCC3)c2)nc2c1N(C)C(=O)c1cc3ccccc3cc1N2C`, the fold change permeability was 1.

Take `C[C@H]1C[C@H]2[C@@H]3CCC4=CC(=O)C=C[C@]4(C)[C@@]3(Cl)[C@@H](O)C[C@]2(C)[C@@]1(O)C(=O)CO`: the fold change permeability is 1.2.

Consider `C[C@@](Cc1ccc(O)c(O)c1)(NN)C(=O)O`, for which the fold change permeability is 1.2.

On to `CC(=O)C1=C(C)N(c2cccc(C(F)(F)F)c2)C(=O)N[C@@H]1c1ccc(C#N)nc1`, for which the fold change permeability is 1.1.

As to `CN1C2CCCC1CC(NC(=O)c1nn(C)c3ccccc13)C2` (centres undefined), the fold change permeability is 1.4 (active).

Take `[Li+]`: the fold change permeability was 1.

Regarding `COc1cc(C(C)=O)ccc1OCCCN1CCC(c2noc3cc(F)ccc23)CC1`, the fold change permeability is 1.3 (active).

Take `CCCc1c(-c2ccc(O)cc2)nn(-c2ccc(O)cc2)c1-c1ccc(O)cc1`: the fold change permeability was 1.4 (active).

Consider `N#CC(C#N)=C(N)/C(C#N)=C/c1ccc(O)cc1`, for which the fold change permeability was 0.7 (active).

With `CC(=O)OCC(=O)[C@@]1(O)CC[C@H]2[C@@H]3CCC4=CC(=O)CC[C@]4(C)[C@H]3C(=O)C[C@@]21C`, the fold change permeability was 0.9.

On to `Nc1nc2[nH]cc(CCc3ccc(C(=O)N[C@@H](CCC(=O)O)C(=O)O)cc3)c2c(=O)[nH]1`, for which the fold change permeability was 0.9.

Regarding `Cn1cnc([N+](=O)[O-])c1Sc1ncnc2nc[nH]c12`, the fold change permeability is 1.1.

Turning to `c1cnc(N2CCN(Cc3ccc4c(c3)OCO4)CC2)nc1`, the fold change permeability is 1.

Take `CCn1c(=O)[nH]c2cc(Cl)c(Cl)cc21`: the fold change permeability is 0.7 (active).

Regarding `CC[C@H](NC(=O)c1c(O)c(-c2ccccc2)nc2ccccc12)c1ccccc1`, the fold change permeability is 1.1.

`O=C1NCN(c2ccccc2)C12CCN(CCCC(c1ccc(F)cc1)c1ccc(F)cc1)CC2`: the fold change permeability is 1.2.

As to `CNCC(O)c1ccc(O)c(O)c1` (centres undefined), the fold change permeability was 0.8.

With `CCCCCC(O)CCCC(=O)O` (centres undefined), the fold change permeability is 1.

Consider `N#Cc1c(N2C[C@@H]3NCCO[C@H]3C2)c(F)cc2c(=O)c(C(=O)O)cn(C3CC3)c12`, for which the fold change permeability is 0.9.

For the compound `CCCCCCCCCCCCCCCCCCOC[C@H](COP(=O)([O-])OCC[N+](C)(C)C)OC`, the fold change permeability is 1.5 (active).

Turning to `N#Cc1cc2nc(O)c(O)nc2cc1[N+](=O)[O-]`, the fold change permeability is 1.2.

As for `NC(N)=Nc1nc(CSCC/C(N)=N/S(N)(=O)=O)cs1`, the fold change permeability was 0.9.

In the case of `C#CCn1c(=O)c2c(ncn2C)n(C)c1=O`, the fold change permeability is 0.9.

Turning to `Cc1nnc(SCC2=C(C(=O)O)N3C(=O)[C@@H](NC(=O)Cn4cnnn4)[C@H]3SC2)s1`, the fold change permeability is 0.9.
